Screen size: about 5,500 compounds; about 2,000 (36%) were called active. Not shown: some 18% with an inconclusive outcome. No stated cut-off is given here; in the data, active means normalized growth mostly below about 0.91 (no sharp cut-off); inconclusive means no clear call, values can overlap the other calls; inactive means mostly above about 0.92. The list shows a part of the results.
Assay: chemical genetic growth profiling, strain panel (AID 1159580);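 further: tested at 20 µM; growth read once vehicle control cultures reached saturation at 30 °C; 1 = growth at the plate median or of vehicle wells; lower values mean less growth of the strain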
Conditions: growth OD

Measured: normalized growth

Nc1ncnc2nc[nH]c12
active: S. cerevisiae deletion strains, locus YKR001C, strain vps1, active compounds read low 0.319 | S. cerevisiae deletion strains, locus YLR039C, strain RIC1, active compounds read low 0.443 | S. cerevisiae deletion strains, locus YLR262C, strain YPT6, active compounds read low 0.514 | S. cerevisiae deletion strains, locus YLR268W, strain sec22, active compounds read low 0.795 | S. cerevisiae deletion strains, locus YLR330W, strain CHS5, active compounds read low 0.842 | S. cerevisiae deletion strains, locus YLR418C, strain cdc73, active compounds read low 0.612 | S. cerevisiae deletion strains, locus YMR223W, strain ubp8, active compounds read low 0.846 | S. cerevisiae deletion strains, locus YNL233W, strain BNI4, active compounds read low 0.695 | S. cerevisiae deletion strains, locus YNL307C, strain MCK1, active compounds read low 0.591 | S. cerevisiae deletion strains, locus YOL147C, strain pex11, active compounds read low 0.834 | S. cerevisiae deletion strains, locus YOR144C, strain elg1, active compounds read low 0.885 | S. cerevisiae deletion strains, locus YOR184W, strain ser1, active compounds read low 0.708 | S. cerevisiae deletion strains, locus YPR163C, strain tif3, active compounds read low 0.889 | S. cerevisiae deletion strains, strain wtn01, active compounds read low 0.841 | S. cerevisiae strains, strain wild type, active compounds read low 0.879
inactive: S. cerevisiae deletion strains, locus YJR066W, strain TOR1, active compounds read low 0.966 | S. cerevisiae deletion strains, locus YKL009W, strain mrt4, active compounds read low 0.942 | S. cerevisiae deletion strains, locus YKL068W, active compounds read low 1.03 | S. cerevisiae deletion strains, locus YKL085W, strain MDH1 (second series), active compounds read low 1.01 | S. cerevisiae deletion strains, locus YKL085W, strain MDH1, active compounds read low 1.01 | S. cerevisiae deletion strains, locus YKL160W, strain elf1, active compounds read low 0.995 | S. cerevisiae deletion strains, locus YKR026C, strain gcn3, active compounds read low 0.996 | S. cerevisiae deletion strains, locus YKR091W, strain srl3, active compounds read low 0.99 | S. cerevisiae deletion strains, locus YLL001W, strain dnm1, active compounds read low 0.965 | S. cerevisiae deletion strains, locus YLL026W, active compounds read low 0.994 | S. cerevisiae deletion strains, locus YLL041C, strain sdh2, active compounds read low 0.991 | S. cerevisiae deletion strains, locus YLR027C, strain aat2, active compounds read low 0.997 | S. cerevisiae deletion strains, locus YLR058C, strain SHM2, active compounds read low 0.908 | S. cerevisiae deletion strains, locus YLR102C, strain apc9, active compounds read low 0.997 | S. cerevisiae deletion strains, locus YLR113W, strain HOG1, active compounds read low 1.04 | S. cerevisiae deletion strains, locus YLR221C, strain rsa3, active compounds read low 0.964 | S. cerevisiae deletion strains, locus YLR258W, strain gsy2, active compounds read low 0.985 | S. cerevisiae deletion strains, locus YLR262C, strain YPT6 (second series), active compounds read low 1.01 | S. cerevisiae deletion strains, locus YLR320W, strain mms22, active compounds read low 0.973 | S. cerevisiae deletion strains, locus YLR342W, strain FKS1 (second series), active compounds read low 0.864 | S. cerevisiae deletion strains, locus YLR342W, strain FKS1, active compounds read low 0.983 | S. cerevisiae deletion strains, locus YLR357W, strain rsc2, active compounds read low 0.972 | S. cerevisiae deletion strains, locus YLR370C, strain arc18, active compounds read low 0.983 | S. cerevisiae deletion strains, locus YLR371W, strain rom2, active compounds read low 0.985 | S. cerevisiae deletion strains, locus YLR384C, strain iki3, active compounds read low 0.987 | S. cerevisiae deletion strains, locus YML016C, strain PPZ1, active compounds read low 1.04 | S. cerevisiae deletion strains, locus YML032C, strain rad52, active compounds read low 0.972 | S. cerevisiae deletion strains, locus YML120C, strain ndi1, active compounds read low 0.97 | S. cerevisiae deletion strains, locus YML124C, strain tub3, active compounds read low 1 | S. cerevisiae deletion strains, locus YMR058W, strain fet3, active compounds read low 0.994 | S. cerevisiae deletion strains, locus YMR078C, strain ctf18, active compounds read low 0.988 | S. cerevisiae deletion strains, locus YMR125W, strain sto1, active compounds read low 0.978 | S. cerevisiae deletion strains, locus YMR129W, active compounds read low 0.979 | S. cerevisiae deletion strains, locus YMR205C, strain PFK2, active compounds read low 0.968 | S. cerevisiae deletion strains, locus YMR231W, strain pep5, active compounds read low 0.991 | S. cerevisiae deletion strains, locus YMR263W, strain SAP30, active compounds read low 0.932 | S. cerevisiae deletion strains, locus YMR307W, strain GAS1, active compounds read low 1.18 | S. cerevisiae deletion strains, locus YNL067W, strain RPL9B, active compounds read low 0.945 | S. cerevisiae deletion strains, locus YNL071W, strain lat1, active compounds read low 0.988 | S. cerevisiae deletion strains, locus YNL128W, strain TEP1, active compounds read low 0.955 | S. cerevisiae deletion strains, locus YNL183C, strain NPR1, active compounds read low 0.97 | S. cerevisiae deletion strains, locus YNL209W, strain ssb2, active compounds read low 0.984 | S. cerevisiae deletion strains, locus YNL248C, strain rpa49, active compounds read low 0.982 | S. cerevisiae deletion strains, locus YNL250W, strain rad50, active compounds read low 1.01 | S. cerevisiae deletion strains, locus YNL271C, strain bni1, active compounds read low 0.956 | S. cerevisiae deletion strains, locus YNL298W, strain CLA4, active compounds read low 0.956 | S. cerevisiae deletion strains, locus YNL322C, strain KRE1 (second series), active compounds read low 0.982 | S. cerevisiae deletion strains, locus YNL322C, strain KRE1, active compounds read low 0.97 | S. cerevisiae deletion strains, locus YNR049C, strain mso1, active compounds read low 0.982 | S. cerevisiae deletion strains, locus YNR052C, strain pop2, active compounds read low 0.954 | S. cerevisiae deletion strains, locus YOL006C, strain TOP1, active compounds read low 0.783 | S. cerevisiae deletion strains, locus YOL012C, strain htz1 0.719 | S. cerevisiae deletion strains, locus YOR001W, strain rrp6, active compounds read low 1 | S. cerevisiae deletion strains, locus YOR061W, strain CKA2, active compounds read low 0.995 | S. cerevisiae deletion strains, locus YOR069W, strain VPS5, active compounds read low 0.971 | S. cerevisiae deletion strains, locus YOR070C, strain gyp1, active compounds read low 0.981 | S. cerevisiae deletion strains, locus YOR080W, strain dia2, active compounds read low 0.997 | S. cerevisiae deletion strains, locus YOR083W, strain WHI5, active compounds read low 0.981 | S. cerevisiae deletion strains, locus YOR106W, strain vam3, active compounds read low 0.953 | S. cerevisiae deletion strains, locus YOR136W, strain idh2, active compounds read low 0.968 | S. cerevisiae deletion strains, locus YOR231W, strain MKK1, active compounds read low 1.01 | S. cerevisiae deletion strains, locus YOR265W, strain rbl2, active compounds read low 0.987 | S. cerevisiae deletion strains, locus YOR270C, strain vph1, active compounds read low 0.972 | S. cerevisiae deletion strains, locus YOR290C, strain snf2, active compounds read low 0.971 | S. cerevisiae deletion strains, locus YOR316C, strain cot1, active compounds read low 0.995 | S. cerevisiae deletion strains, locus YPL051W, strain arl3, active compounds read low 0.99 | S. cerevisiae deletion strains, locus YPL055C, strain LGE1, active compounds read low 0.796 | S. cerevisiae deletion strains, locus YPL078C, strain atp4, active compounds read low 0.983 | S. cerevisiae deletion strains, locus YPL106C, strain sse1, active compounds read low 0.973 | S. cerevisiae deletion strains, locus YPL240C, strain hsp82, active compounds read low 0.993 | S. cerevisiae deletion strains, locus YPL241C, strain CIN2, active compounds read low 1.01 | S. cerevisiae deletion strains, locus YPL256C, strain CLN2, active compounds read low 1.06 | S. cerevisiae deletion strains, locus YPR119W, strain clb2, active compounds read low 0.987 | S. cerevisiae deletion strains, locus YPR141C, strain kar3, active compounds read low 1.02 | S. cerevisiae deletion strains, locus YPR167C, strain met16, active compounds read low 0.976
